Laboratory results as given in PubChem BioAssay AID2685 (National Center for Advancing Translational Sciences (NCATS), 2010).
Screen size: about 320,000 compounds; about 2,100 (0.66%) were called active. Another 53% or so got no clear call; they are omitted. Calls come from the whole dose curve; as a rule, active = well fitted inhibition curve with a large enough effect in the signal ratio, with a control signal flat (not every such curve was filed as active); inconclusive = small, poorly fitted or top-dose-only effect, or effect the other way, or a change in a side signal; inactive = flat fitted curve, though single readings scatter; the % refers to the signal ratio. This excerpt belongs to a sample that is enriched for actives.

Experiment: qHTS Assay for Lipid Storage Modulators in Drosophila S3 Cells;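 for cell number change: cells counted by Cell Tracker Red CMTPX staining in the red channel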; for lipid storage change, negative = inhibition: % is set by controls: 0 for no effect and ±100 for the full control effect
Settings: BODIPY lipid droplet fluorescence, 18-24 h, cells fed with added oleic acid; cell number change: measured here: cell count max response; series mostly up to 46.1 µM; lipid storage change, negative = inhibition: at the top concentration
Outline: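 Drosophila S3 cells loaded with oleic acid (400 uM, as added) and compounds at several concentrations; lipid droplets imaged by 488-nm laser-scanning cytometry, 500–530 nm intensity and object ratio to cell channel. Percent activity normalized to 20 uM Triacsin C.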
Potency is the fitted concentration of half-maximal effect.

Compound | lipid storage change, negative = inhibition | cell number change | outcome | Potency
COC(=O)c1ccc(NC(=S)NCc2ccco2)cc1 | -4.68% [at 9.22 µM] (inactive) | -29.4% |  | 
Cc1ccc2c(c1)N(CC(=O)NCCC1=CCCCC1)C(=O)c1cccnc1O2 | 0.185% (inactive) | 12.4% |  | 
O=C(CS(=O)(=O)c1ccccc1)N1CCCCC1 |  | 17.3% | inactive | 
COC(=O)c1ccc(NC(=O)CCNS(=O)(=O)c2cccc3nonc23)cc1 |  | 6.69% | inactive | 
CC1CCN(CCNC(=S)Nc2ccc(Cl)cc2)CC1 | 0.944% (inactive) | 5.06% |  | 
COc1ccc(OC)c(S(=O)(=O)N2CCN(c3ccccn3)CC2)c1 | -23.4% (inactive) | -24% |  | 
COc1ccc(S(=O)(=O)N2CCCCC2)cc1NC(=O)CNc1ccc(F)cc1C | 29% (inactive) | 11.8% |  | 
CCCNC(=O)C1CCC(CNS(=O)(=O)c2cccc3nsnc23)CC1 (stereo not given) | -7.4% (inactive) |  |  | 
O=C(O)Cc1sc(Nc2cccc3ccccc23)nc1-c1ccc(Cl)cc1 | 8.83% (inactive) | 13.4% |  | 
CCCNC(=O)Cn1cnc2sc(C(=O)N3CCCC(C(=O)OCC)C3)c(C)c2c1=O (stereo not given) | 9.28% (inactive) | -16.1% |  | 
COCCC(=O)N1CCC(Oc2ccc(C(=O)NCc3cc(C)n(C)n3)cc2)CC1 | -6.14% (inactive) | -14.5% |  | 
S=C1NC2=C(CCCC2)C2(CCCCC2)N1 | 3.68% (inactive) | 0.876% |  | 
Nc1ccc(C(=O)OCCCc2nc3ccccc3[nH]2)cc1 | 5.83% (inactive) | 0.404% |  | 
Cc1ccc(S(=O)(=O)c2c(O)c3ccc(C(=O)O)cc3[nH]c2=O)cc1 |  | -5.9% |  | 11.6 µM (active)
CC(=O)Nc1ccc(NC(=O)CSc2ncnc3sc(C)c(C)c23)cc1 |  | 3.95% |  | 13 µM (active)
Cn1c(=O)c2c(O)c(Cc3ccccc3)c(=O)[nH]c2n(C)c1=O |  |  | inactive | 
CC(C)CCNC(=O)CN(CC1CCCO1)C(=O)CCC(=O)Nc1nccs1 (stereo not given) | 22.3% (inactive) | 9.95% |  | 
COCCOc1ccc(C(F)(F)F)cc1NC(=O)COC(=O)c1c(C)noc1C | -14% (inactive) | -13.3% |  | 
COc1ccc(-c2cc(C(=O)N3CC4(C)CC3CC(C)(C)C4)no2)cc1OC (stereo not given) | 20.3% (inactive) | -3.22% |  | 
O=C(Nc1nc2ccccc2s1)c1ccc([N+](=O)[O-])o1 | -7.57% (inactive) | 24.1% |  | 
CCC(C)[C@H](NC(=O)NCc1ccccc1Cl)C(=O)OC (stereo not given in full) |  | -19% | inactive | 
Cc1cccc(C(=O)O/N=C/c2ccc(Br)cc2)c1 | -1.38% (inactive) | 7.42% |  | 

Compound | lipid storage change, negative = inhibition | cell number change | outcome | Potency
COc1cccc(NC(=S)NCc2cccnc2)c1 | -1.84% (inactive) |  |  | 
COc1ccc(N2C(=O)c3ccccc3C2=O)cc1 | 19% (inactive) | 2.95% |  | 
Cc1ccc(S(=O)(=O)Nc2ccc3nc(C)sc3c2)cc1 | -16% (inactive) | -22.9% |  | 
O=C(O)c1ccc2c(c1)C(=O)N(c1ncccn1)C2=O | 2.95% (inactive) | -0.987% |  | 
N#Cc1ccsc1NC(=O)CN(Cc1ccccc1)Cc1ccccc1 | 10.3% (inactive) | -9.01% |  | 
CCCCC(=O)NS(=O)(=O)c1ccc(N=NN2CCOCC2)cc1 |  | -7.29% | inactive | 
CCN(CC)S(=O)(=O)c1ccc(S(=O)(=O)N2CCCC2)cc1 | -3.92% (inactive) | 4.33% |  | 
COc1cnc(-c2ccccc2)nc1Oc1cccc(C)c1C | 0.382% (inactive) | 7.32% |  | 
Cc1ccc(C(=O)OCC(=O)NCCNC(=O)COC(=O)c2ccc(C)o2)o1 |  | 26.3% | inactive [at 0.0737 µM] | 
CCOC(=O)CN1NC2(CCC(C)CC2)NC1=S (stereo not given) |  | 16.5% |  | 18.4 µM (active)
CCc1ncc(CN2CCCC(C(=O)Nc3cccc(-c4cccc(C)c4)c3)C2)cn1 (stereo not given) | 11.6% (inactive) | 8.11% |  | 
CS(=O)(=O)N(CC(=O)N/N=C/c1ccco1)c1ccccc1Br | -8.18% (inactive) | 2.71% |  | 
O=C(CCC(=O)N1CCCC1)Nc1nnc(C(F)(F)F)s1 | 18.1% (inactive) | 11.1% |  | 
O=C(O)CC(C(=O)Nc1ccc(Cl)c(Cl)c1)C1CCCO1 (stereo not given) |  | 12.1% |  | 20.6 µM (active)
CC1(C)CC(CC(=O)O)CC(C)(C)N1 | -1.16% (inactive) | 0.961% |  | 
Cn1c2ccccc2c(=O)c2ccc(C#Cc3ccccn3)cc21 |  | -26.5% |  | 14.6 µM (active)
Cc1cc(S(=O)(=O)NCc2ccccc2)ccc1OCC(=O)NCc1ccccn1 |  | 6.72% |  | 5.17 µM (active)
COc1cc(/C=C/C(=O)OCC(=O)N2CC3(C)CC2CC(C)(C)C3)ccc1O (stereo not given) |  | 18.4% |  | 0.651 µM (active)
COc1ccc(NC(=O)C2CCCN(C(=O)Nc3ccc(OC)cc3)C2)cc1 (stereo not given) |  | 16.7% |  | 1.03 µM (active)
O=Cc1ccccc1OS(=O)(=O)c1ccccc1 | -12.7% (inactive) | -9.79% |  | 
O=[N+]([O-])c1ccc(Oc2ccc(/C=N/O)cc2)nc1 | 19.2% (inactive) | -1.55% |  | 
Cc1cccc(C)c1OCc1cc(C(=O)N2CCC(c3ccncc3)CC2)no1 |  | -16.1% | inactive | 
